The text below walks through data of PubChem BioAssay (EPA / NIEHS).

Several values for one entry are separate records, joined by “and”; a condition that tells them apart may be missing. Equal values may be shown once. Results filed as inconclusive are left out. Activity calls are given as the source filed them. The calls were made as follows: active = hit-call score of the fitted dose curve at least 0.9, where 1 is the maximum; inconclusive = response in the unintended direction; inactive = score below 0.9.

The nature of assay [1]: LTEA_HepaRG_LDH_cytotoxicity: Cytotoxicity Assessment in the Life Technologies and Expression Analysis (LTEA) Assay (AID 2283563).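 As to AC50: LDH activity released into spent culture medium as a marker of cell death.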 The essentials: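 LDH release into culture medium read after 48 h chemical treatment of HepaRG cells. Duplicate wells, eight-point half-log series topping at 100 uM, 0.5% DMSO vehicle and baseline.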
The nature of assay [2]: ATG_XTT_Cytotoxicity: Cytotoxicity Assessment in the Attagene TRANS-FACTORIAL HepG2 Assay (AID 2283584).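 As to AC50: cells exposed to compound for 24 h before reading; active means loss of viability signal versus DMSO baseline.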 The essentials: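 Viability endpoint from XTT after 24 h chemical exposure of reporter-transfected human HepG2 liver cells; signal loss fitted relative to DMSO negative control.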
A short description of assay [3]: Tanguay_ZF_120hpf_MORT_legacy: (Legacy) Oregon State University Tanguay Lab 120 Hour Post-fertilization zebrafish Assay for Mortality (AID 2283633). The essentials: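 Static waterborne exposure from 6 to 120 hpf at 28C of single dechorionated wild-type (5D) embryos per well, 0.64% DMSO final. Death recorded present/absent by brightfield at 24 and 120 hpf.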
Assay [4] in a line: Tanguay_ZF_120hpf_YSE_legacy: (Legacy) Oregon State University Tanguay Lab 120 Hour Post-fertilization zebrafish Assay for Yolk Sac Edema (AID 2283634).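 As to AC50: actives raise the incidence of yolk sac edema above the DMSO baseline.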 Put shortly:
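Presence or absence of yolk sac edema was recorded at 120 hpf in surviving larvae. These were wild-type Tropical 5D embryos, chorion removed at 4 hpf, held in static exposure at 28C from 6 hpf with 0.64% DMSO vehicle.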

Assay [5] is described as follows: Tanguay_ZF_120hpf_AXIS_legacy: (Legacy) Oregon State University Tanguay Lab 120 Hour Post-fertilization zebrafish Assay for Body Axis Malformation (AID 2283635).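 As to AC50: potency for an increased fraction of larvae scored with body axis malformation.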 Put shortly:
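Binary scoring of axis defects at 120 hpf under brightfield, fitted positive versus DMSO. Tropical 5D embryos, chorion removed by pronase at 4 hpf, were singly exposed in sealed, dark plates at 28C from 6 hpf; DMSO 0.64% final.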

Assay [6] in a line: Tanguay_ZF_120hpf_EYE_legacy: (Legacy) Oregon State University Tanguay Lab 120 Hour Post-fertilization zebrafish Assay for Eye Malformation (AID 2283636).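 Also: binary presence or absence of eye malformation scored by brightfield in 120 hpf larvae.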 Put shortly: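 Binary brightfield scoring of eye defects at 120 hpf after static exposure from 6 hpf of single pronase-dechorionated wild-type embryos (28C, 0.64% DMSO). Non-mortality endpoints omitted where embryos died; fit vs DMSO.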

Assay [7] in a line: Tanguay_ZF_120hpf_SNOU_legacy: (Legacy) Oregon State University Tanguay Lab 120 Hour Post-fertilization zebrafish Assay for Snout Malformation (AID 2283637). The essentials:
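Binary snout-malformation call at 120 hpf in wild-type 5D embryos, chorion removed by pronase, under static exposure from 6 hpf at 28C (0.64% DMSO). Embryos dying by 24 or 120 hpf excluded.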

Assay [8] can be described thus: Tanguay_ZF_120hpf_JAW_legacy: (Legacy) Oregon State University Tanguay Lab 120 Hour Post-fertilization zebrafish Assay for Jaw Malformation (AID 2283638).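 As to AC50: active means more embryos with jaw malformation than DMSO controls.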 Put shortly:
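Binary jaw-malformation call at 120 hpf by brightfield microscopy. Embryos (Tropical 5D strain, chorion removed at 4 hpf) were dosed statically at 6 hpf, one per well, at 28C with 0.64% DMSO. Embryos that died were not scored.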

Assay [9] in a line: Tanguay_ZF_120hpf_OTIC_legacy: (Legacy) Oregon State University Tanguay Lab 120 Hour Post-fertilization zebrafish Assay for Otic Vesicle Malformation (AID 2283639). Put shortly: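 Wild-type zebrafish larvae, whole-embryo exposure from early stage to 120 hpf at 28C. Binary brightfield scoring of otic vesicle morphology, fitted in the positive direction against the DMSO baseline.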

Assay [10] in a line: Tanguay_ZF_120hpf_SOMI_legacy: (Legacy) Oregon State University Tanguay Lab 120 Hour Post-fertilization zebrafish Assay for Somite Malformation (AID 2283647). Put shortly: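 Binary somite-defect scoring at 120 hpf, omitted for embryos that died, in wild-type (Tropical 5D) zebrafish with chorion removed by pronase at 4 hpf; static exposure began 6 hpf, single embryos per well, 28C, 0.64% DMSO; fitted positive versus DMSO.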

Assay [11] has as its target Cellular tumor antigen p53 (Homo sapiens) (UniProt P04637). Briefly: TOX21_p53_BLA_p2_ratio: Tox21 HCT-116 p53 Agonism Beta-lactamase Assay, Ratio, Phase 2 (AID 2283592). The essentials: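 Read-out is the blue/green (460/530 nm, 405 nm excitation) ratio after 2 h CCF4-AM loading, fitted as gain versus DMSO. Compounds, pinned at 217-fold dilution from DMSO stocks, stayed 16 h on HCT-116 beta-lactamase reporter cells seeded 5 h earlier.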

A short description of assay [12]: TOX21_p53_BLA_p3_viability: Viability Assessment in the Tox21 HCT-116 p53 Agonism Beta-lactamase Assay, Phase 3 (AID 2283593).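 Also: cells exposed to compound for 16 h before reading.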 The essentials: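 Cellular ATP was quantified by CellTiter-Glo luminescence, read after 30 min at room temperature. Beforehand, HCT116 cells (4000/well) received compound 5 h post-seeding, 217-fold diluted from DMSO, then incubated 16 h at 37C.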

The nature of assay [13]: TOX21_p53_BLA_p4_viability: Viability Assessment in the Tox21 HCT-116 p53 Agonism Beta-lactamase Assay, Phase 4 (AID 2283597).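 Also: hits lower the luminescence signal meaning cytotoxicity.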 The essentials: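 Cytotoxicity as reduced cellular ATP (CellTiter-Glo luminescence, 30 min room temperature), measured in the same wells following the CCF4 FRET p53 reading. Human HCT-116 cells received compounds in DMSO (217-fold dilution) for 16 h.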

The target of assay [14] is Cellular tumor antigen p53 (Homo sapiens) (UniProt P04637). Briefly: TOX21_p53_BLA_p5_ratio: Tox21 HCT-116 p53 Agonism Beta-lactamase Assay, Ratio, Phase 5 (AID 2283599). The essentials: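 Beta-lactamase reporter ratio (blue 460 nm over green 530 nm, 405 nm excitation) after 2 h CCF4-AM loading, in HCT-116 cells exposed 16 h at 37 C to compounds pinned at 217-fold dilution. Increases relative to DMSO baseline scored.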

A short description of assay [15]: TOX21_p53_BLA_p5_viability: Viability Assessment in the Tox21 HCT-116 p53 Agonism Beta-lactamase Assay, Phase 5 (AID 2283600). Put shortly: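 Viability came from CellTiter-Glo ATP luminescence, read after 30 min at room temperature. Before this, HCT-116 p53-bla cells (4000/well) had 16 hours of compound exposure at 37C, with DMSO stocks diluted 217-fold on transfer.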

A short description of assay [16]: Tanguay_ZF_120hpf_PE_legacy: (Legacy) Oregon State University Tanguay Lab 120 Hour Post-fertilization zebrafish Assay for Pericardial Edema (AID 2283640).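 As to AC50: potency for increased incidence of pericardial edema versus DMSO baseline.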 Put shortly: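 Scoring was binary, by brightfield microscopy at 120 hpf, and skipped where mortality occurred. Wild-type embryos were kept under sealed, foil-covered static exposure at 28C in 0.64% (vol/vol) DMSO.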

Assay [17] can be described thus: Tanguay_ZF_120hpf_BRAI_legacy: (Legacy) Oregon State University Tanguay Lab 120 Hour Post-fertilization zebrafish Assay for Brain Malformation (AID 2283641). The essentials:
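Binary brightfield scoring of brain malformation at 120 hpf in Tropical 5D larvae held under static exposure at 28C (0.64% v/v DMSO), non-mortality endpoints skipped if dead. Positive control: 5uM trimethyltin chloride; fit versus DMSO.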

Assay [18] in a line: TOX21_p53_BLA_p2_viability: Viability Assessment in the Tox21 HCT-116 p53 Agonism Beta-lactamase Assay, Phase 2 (AID 2283591).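 Also: compound exposure lasted 16 h at 37 °C; actives lower the ATP signal meaning cytotoxicity.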 The essentials: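 Cytotoxicity readout: CellTiter-Glo ATP luminescence, 30 min at room temperature, after the beta-lactamase read. Cells were HCT116 exposed 16 h at 37C to compounds pin-transferred at 217-fold dilution from DMSO stocks.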
The target of assay [19] is Cellular tumor antigen p53 (Homo sapiens) (UniProt P04637). Description: TOX21_p53_BLA_p3_ratio: Tox21 HCT-116 p53 Agonism Beta-lactamase Assay, Ratio, Phase 3 (AID 2283596). Put shortly: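 Cells were seeded at 4000/well, rested 5 h at 37C, then dosed with DMSO compound solutions (217-fold dilution) for 16 h. CCF4-AM substrate was loaded for 2 h at room temperature, and the 460/530 nm emission ratio was fitted for gain of signal versus DMSO.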

Assay [20] shares this target. Briefly: TOX21_p53_BLA_p4_ratio: Tox21 HCT-116 p53 Agonism Beta-lactamase Assay, Ratio, Phase 4 (AID 2283601). The essentials:
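Signal is the blue/green (460nm/530nm) ratio of cleaved versus uncleaved CCF4-AM substrate, read after 2 h substrate loading. Cells were HCT116 carrying the p53-responsive beta-lactamase reporter, dosed 16 h at 37C, 5% CO2; CellTiter-Glo measured in parallel.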

Sequence of Cellular tumor antigen p53 (Homo sapiens) (P04637 whole entry, looked up): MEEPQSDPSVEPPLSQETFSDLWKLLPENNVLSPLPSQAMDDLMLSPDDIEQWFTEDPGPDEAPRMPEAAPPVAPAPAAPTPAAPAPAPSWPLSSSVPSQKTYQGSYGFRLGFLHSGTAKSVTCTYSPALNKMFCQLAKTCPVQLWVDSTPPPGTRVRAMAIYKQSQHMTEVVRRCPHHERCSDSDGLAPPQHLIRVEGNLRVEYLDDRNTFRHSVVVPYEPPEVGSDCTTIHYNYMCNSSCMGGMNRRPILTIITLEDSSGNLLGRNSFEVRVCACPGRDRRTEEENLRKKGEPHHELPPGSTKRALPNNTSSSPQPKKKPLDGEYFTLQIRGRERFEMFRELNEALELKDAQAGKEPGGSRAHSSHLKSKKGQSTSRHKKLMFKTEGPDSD

Turning to `CCC(=C(c1ccc(O)cc1)c1ccc(OCCN(C)C)cc1)c1ccccc1`, the AC50 (as a rule, the concentration giving half of the maximal activity seen) in [1] is 80.5 µM (active); in [2], 18.4 µM (active) and 34.2 µM (active) and 6.67 µM (active). Besides, the call in assay [3], in assay [4], in assay [5], in assay [6], in assay [7] and in [8] was inactive. Besides, the molecule was called inactive in assay [9] and in assay [10].

As to `C[C@@H]1C[C@H]2[C@@H]3CCC4=CC(=O)C=C[C@]4(C)[C@@]3(F)[C@@H](O)C[C@]2(C)[C@@]1(O)C(=O)COP(=O)(O)O`, the molecule was classed as inactive in assay [1], in assay [2], in assay [11], in assay [12], in [13] and in assay [14]. Moreover, the molecule was called inactive in assay [15], in assay [3], in assay [4], in [5], in [6] and in assay [7]. Besides, the molecule was called inactive in assay [8], in [9], in [16], in assay [17] and in assay [10].

With `CCc1nn(C2CCCCC2)c2cc(C3(C#N)CCC(C(=O)O)CC3)ccc12` (configuration not stated), the molecule was called inactive in assay [1], in assay [18], in [12], in [13], in assay [14] and in assay [15]. Besides, the AC50 in assay [11] was 46.3 µM (active); in assay [19] it was 73.5 µM (active); in assay [20], 75.2 µM (active); in [4] it was 0.324 µM (active); in assay [5], 0.384 µM (active); in [6] it was 0.377 µM (active). Besides, the AC50 is 0.344 µM (active) in [7]; 0.332 µM (active) in assay [8]; 3.66 µM (active) in assay [9]; 0.27 µM (active) in assay [16]; 2.71 µM (active) in assay [17]; 0.506 µM (active) in assay [10].

Turning to `CCN(CC)CCNc1ccc(CNC=O)c2sc3ccc(OC)cc3c(=O)c12`, the AC50 in assay [1] was 80.1 µM (active); in assay [11], 10.2 µM (active); in assay [19], 18.7 µM (active); in assay [14], 29 µM (active); in [20] it was 12.1 µM (active). In addition, the outcome in assay [18], in assay [12], in assay [13], in assay [15], in assay [3] and in [4] was inactive. Further, the result in assay [5], in assay [6], in [8], in assay [16], in assay [17] and in [10] was inactive.

With `OC1CCCCC1`, the result in assay [1], in assay [2], in [11], in assay [19], in assay [13] and in assay [14] was inactive. Besides, the molecule was called inactive in assay [15], in assay [3], in assay [4], in assay [5], in assay [6] and in assay [7]. For the same molecule, the result in assay [8], in [9], in assay [16], in assay [17] and in [10] was inactive.

For the molecule `C#C[C@]1(O)CC[C@H]2[C@@H]3CCC4=CC(=O)CC[C@@H]4[C@H]3CC[C@@]21C`, the molecule was classed as inactive in [1], in assay [2], in assay [3], in assay [4], in [5] and in assay [6]. Also, the result in assay [7], in assay [8], in assay [9] and in assay [16] was inactive.

Turning to `Cc1cc(CCN2CCN(c3nsc4ccccc34)CC2)cc2c1NC(=O)CC2(C)C`, the half-maximal activity concentration (AC50) was 76.8 µM (active) in [1]; 60.5 µM (active) in assay [18]; 71.6 µM (active) in assay [11]; 19.9 µM (active) in [12]; 74.3 µM (active) in [13]; 82.8 µM (active) in assay [20]. For the same molecule, the AC50 in assay [4] is 3.6 µM (active); in [5], 5.38 µM (active); in [6], 3.05 µM (active); in assay [7], 3.18 µM (active); in [8], 3.26 µM (active); in [9], 6.42 µM (active). In addition, the values for the AC50 in assay [16], in assay [17] and in [10] were 2.96 µM (active), 5.16 µM (active) and 3.88 µM (active), respectively. The outcome in [19], in assay [14], in assay [15] and in assay [3] was inactive.

Take `CN1CCN(c2ccccc2/C=C2\SCCN(c3ccc(Cl)c(Cl)c3)C2=O)CC1`: the half-maximal activity concentration (AC50) was 69.7 µM (active) in assay [1], 77.6 µM (active) in assay [12], 86 µM (active) in [14] and 83.7 µM (active) in assay [15]. The outcome in assay [18], in [11], in assay [19], in assay [13], in assay [20] and in assay [3] was inactive. In addition, the outcome in [4], in assay [5], in [6], in [7], in assay [8] and in assay [9] was inactive. The result in assay [16], in [17] and in assay [10] was inactive.
